According to PubChem BioAssay AID1159569 (Broad Institute, 2015):
Entries with a potency or affinity are not part of this list. Inconclusive results are not listed. Active and inactive are the calls of the source. No rule for the calls is given here.

experiment: HepG2 cell cytotoxicity, dose response, cytotoxicity control, plate reader, dry powder samples (AID 1159569); details: HepG2 cytotoxicity counterscreen; series mostly up to 50 µM; activity change, negative = cytotoxicity: at the top concentration

Compound	activity change, negative = cytotoxicity
CCCC#Cc1ccc([C@H]2[C@@H](CO)N(C(=O)C3CCCCC3)[C@H]2C#N)cc1	-36.5% (inactive)
CCCC(=O)Nc1ccc2c(c1)OC[C@@H](C)N(Cc1ccccc1F)C[C@@H](C)[C@H](OC)CN(C)C2=O	-6.21% (inactive)
C[C@H](CO)N1C[C@H](C)[C@@H](CN(C)C(=O)Nc2cccc3ccccc23)Oc2ccc(NC(=O)Cc3cn(C)c4ccccc34)cc2C1=O	-2.74% (inactive)
COc1ccc2c3c(n(C)c2c1)[C@@H](CO)N(C(=O)C1CCC1)CC31CN(C(=O)Nc2cccc(F)c2)C1	-32.2% (inactive)
O=C(Nc1ccccc1F)N1CCCCN2[C@@H](CO)[C@H](c3ccc(C#Cc4cccnc4)cc3)[C@@H]2C1	-29.5% (inactive)
COc1cccc(-c2cccc(-c3nc(C(=O)NCc4ccc(Oc5ccccc5)cc4)cc4c3[C@@H](CCO)N(S(=O)C(C)(C)C)C4)c2)c1 (some centres undefined)	-3.88% (inactive)
COc1ccc(S(=O)(=O)Nc2cccc3c2O[C@H](CN(C)Cc2ccc(-c4ccccc4)cc2)[C@@H](C)CN([C@H](C)CO)C3=O)cc1	-13.1% (inactive)
N#C[C@@H]1[C@H](c2ccccc2C2=CCCCC2)[C@@H](CO)N1C(=O)c1cccc(F)c1	-46.1% (inactive)
CC(C)(C)S(=O)N1Cc2cc(C(=O)NCc3ccc(Oc4ccccc4)cc3)nc(-c3cccc(-c4cccc(F)c4)c3)c2[C@@H]1CCO (some centres undefined)	2.11% (inactive)
COc1ccc(S(=O)(=O)Nc2ccc3c(c2)CC(=O)N([C@@H](C)CO)C[C@H](C)[C@H](CN(C)S(=O)(=O)c2ccc(OC)cc2)O3)cc1	-25.8% (inactive)
CCCNC(=O)N1[C@H](C#N)[C@H](c2ccc(C#Cc3cccc(F)c3)cc2)[C@H]1CO	-49.6% (inactive)
O=C(c1ccccc1F)N1CC(=O)N2[C@H](C1)[C@@H](c1ccc(-c3cccnc3)cc1)[C@@H]2CO	2.48% (inactive)
COc1ccc(NC(=O)N(C)C[C@@H]2Oc3cc(-c4ccc(C)cc4)ccc3S(=O)(=O)N([C@H](C)CO)C[C@@H]2C)cc1	-15.6% (inactive)
COc1ccc(NC(=O)N2CCCCN3[C@H](CO)[C@H](c4ccc(C#Cc5ccccn5)cc4)[C@@H]3C2)cc1	-9.61% (inactive)
CCCc1cn(CC[C@@H]2CC[C@H](NS(=O)(=O)c3ccc(-c4ccccc4)cc3)[C@H](CO)O2)nn1	-45.1% (inactive)
C[C@@H]1CN([C@@H](C)CO)C(=O)c2cccc(NC(=O)C3CC3)c2O[C@@H]1CN(C)C(=O)Nc1ccc(C(F)(F)F)cc1	-8.27% (inactive)
C[C@@H]1CN([C@@H](C)CO)C(=O)c2cccc(NC(=O)Nc3ccc4c(c3)OCO4)c2O[C@@H]1CN(C)C(=O)Nc1ccc2c(c1)OCO2	-9.01% (inactive)
COc1ccc2c3c([nH]c2c1)[C@H](CO)N(S(=O)(=O)c1ccc(C)cc1)CC31CCN(C(=O)Cc2cccnc2)CC1	-5.11% (inactive)
COc1ccc2c3c(n(C)c2c1)[C@@H](CO)N(C(=O)C1CC1)CC31CN(C(=O)Nc2cccc(F)c2)C1	4.26% (inactive)
